Compounds with a hit are over-represented: about 1.4% of the library has one in this group of screens.
MenB inh: blocks the Mycobacterium tuberculosis MenB enzyme. AID 540299. MenB enzyme assay, absorbance read-out. P9WNP5. 0.43% of 100,000 active. inhibition, % (test concentration not listed); in the data active = inhibition above about 21%, passing the limit was not always enough
Target sequence (P9WNP5 whole entry, looked up): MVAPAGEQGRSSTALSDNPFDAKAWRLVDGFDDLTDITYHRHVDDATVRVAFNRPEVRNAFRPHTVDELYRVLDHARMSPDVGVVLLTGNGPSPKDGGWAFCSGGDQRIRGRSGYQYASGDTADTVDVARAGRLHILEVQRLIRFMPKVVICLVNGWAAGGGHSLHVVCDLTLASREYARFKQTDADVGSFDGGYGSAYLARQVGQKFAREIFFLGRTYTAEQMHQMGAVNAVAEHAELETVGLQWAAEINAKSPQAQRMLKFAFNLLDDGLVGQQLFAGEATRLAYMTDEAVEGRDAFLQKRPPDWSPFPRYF
AID504770: growth inhibitors of E. coli YBA685 in a screen for V. cholerae RctB (chromosome II replication) inhibitors; E. coli YBA685 rctB-dependent plasmid, OD600 growth, 3 h; active compounds read low; z-score (test concentration not listed); 0.27% of 130,000 active; AID 504770; in the data active = z-score below about -2, passing the limit was not always enough
MbtI inh: blocks the Mycobacterium tuberculosis siderophore enzyme MbtI; P9WFX0; purified MbtI enzyme, fluorescence intensity read-out; inhibition, % (no concentration beside the values); 0.89% of 100,000 active; in the data active = inhibition mostly above about 56%, no sharp cut-off; inactive = mostly below about 77%
PV pol inh: inhibitors of poliovirus RNA polymerase binding and polymerization | P03300 | poliovirus polymerase elongation, fluorescence polarization; active compounds read low | % elongation, % (compound at 16.7 µg/mL) | 0.66% of 150,000 active; in the data active = % elongation below about 90%
Of the large screens only hits and unclear results are named; the others gave an inactive call.

O=C(COC(=O)c1ccc(Br)cc1)NCc1ccccc1	none (no result: MenB inh)
Cc1cccc(NC(=O)CN2c3cccc4cccc(c34)S2(=O)=O)c1	none
COc1ccc(-c2ccc(CNCCN3CCOCC3)o2)cc1Cl	MenB inh 32.7
CSc1ccccc1N1C(=O)C=CC1=O	AID504770 -2.5, MbtI inh 101
Cc1cccc(N2CCN(C(=O)Nc3cn(CC(C)C)c(=O)c4ccccc34)CC2)c1C	none (no result: MenB inh, AID504770, MbtI inh)
N#CC(C#N)=C(N)C(C#N)Cc1ccc(C#N)cc1 (centres undefined)	none
COc1cccc(NC(=O)COC(=O)c2cccc(S(=O)(=O)N(C)C)c2)c1	none
O=C(NCc1ccc2c(c1)CCN2C(=O)c1ccc(F)cc1)c1c(F)cccc1F	none (no result: MenB inh, AID504770, MbtI inh)
O=C1C(Sc2ncn[nH]2)=C/C(=N/S(=O)(=O)c2ccc(Cl)cc2)c2ccccc21	MbtI inh 95 (no result: MenB inh, PV pol inh)
CC(C)(C)N1NC2(CCCCC2)NC1=S	none
COC(=O)c1c(NC(=O)COc2cc(C)c(Cl)c(C)c2)sc2c1CCCC2	PV pol inh 90 (no result: MenB inh, AID504770, MbtI inh)
CCOC(=O)c1ccc(N2CCN(c3cccc(OC)c3)CC2)c(NC(=O)Nc2ccc(CC)cc2)c1	none
CCN(CC)C(=O)CSc1n[nH]c(=S)s1	MbtI inh 91
CS(=O)(=O)c1nc(-c2ccc(Br)cc2)n[nH]1	MbtI inh 89.7
O=C(CCc1ccc(S(=O)(=O)N2CCCCCC2)cc1)Nc1ccnn1Cc1cccs1	none
Cc1ccc(C(=O)Nc2cc(C)cc(C)c2)cc1	none
CCOC(=O)C1CCCN(Cn2nnn(-c3ccc(OC)cc3)c2=S)C1 (centres undefined)	MbtI inh 62.8, PV pol inh 79.0
NNC(=O)CN1CCCCCC1=O	none
Clc1cc2c(cc1Cl)Nc1cc(Cl)c(Cl)cc1N2	MbtI inh 95
O=[n+]1c(CO)c(CO)n([O-])c2ccccc21	AID504770 -8.7
O=C1CC(Sc2ccccn2)C(=O)N1c1ccccc1 (centres undefined)	none (no result: MenB inh, MbtI inh, PV pol inh)
O=C1c2ccccc2C(=O)C1c1ccc(OC(F)F)cc1	MbtI inh 80
Cn1c(C2CCCCC2)nc2ccccc21	MenB inh 28
CCCCOC(=O)Sc1nc2ccccc2o1	MbtI inh 91.2
O=C(O)c1cn(-c2ccc(F)cc2)c2cc(N3CCNCC3)c(F)cc2c1=O	AID504770 -3.5
O=C1C=CC(=O)N1c1ccc(F)c(Cl)c1	MbtI inh 93 (no result: MenB inh)
CC1Cc2ccccc2N1C(=O)C1CCN(S(=O)(=O)c2ccc(-n3cnnn3)cc2)CC1 (centres undefined)	MenB inh 39
O=C(Cc1ccccc1)Nc1sc2c(c1C(=O)Nc1ccccc1Cl)CCCC2	PV pol inh 85 (no result: MenB inh, AID504770, MbtI inh)
CCC(C)[C@@H](CO[C@@H](Cc1ccccc1)C(=O)N[C@@H](CCS(C)(=O)=O)C(=O)OC(C)C)NC[C@@H](N)CS (some centres undefined)	MbtI inh 66.8 (no result: AID504770)
CC(=O)c1ccc(NC(=O)C2=CC(c3ccc(C)cc3)=NS(=O)(=O)N2C)cc1	PV pol inh 8.0 (no result: MenB inh, AID504770, MbtI inh)
Clc1ss/c(=N\c2ccccn2)c1Cl	PV pol inh 87 (no result: MbtI inh)
CCOc1ccc(/C=C(\C#N)C(=O)Nc2sc3c(c2C(=O)OC)C(C(=O)OC)CC3)cc1OC (centres undefined)	PV pol inh 73 (no result: MenB inh, AID504770, MbtI inh)
COc1ccc(Cl)cc1NC1=NC2CS(=O)(=O)CC2S1 (centres undefined)	MbtI inh 63
N#Cc1ccc(COC(=O)C2CCCCN2S(=O)(=O)c2cccc3nsnc23)cc1 (centres undefined)	PV pol inh 42
CCCC(=O)Nc1nc2ccc(S(=O)(=O)N3CCCCC3)cc2s1	none (no result: MenB inh, MbtI inh, PV pol inh)
Cc1ccc(C)n1CCC(=O)O	PV pol inh 69.0
CC(=O)N(CC(=O)Nc1ccc(C)cc1)c1ccccc1	none (no result: MbtI inh)
CCOc1ccc(N2C(=O)/C(=C/c3cccs3)C(=O)N(c3ccccc3)C2=S)cc1	MbtI inh 73
Oc1cccc(C=Nc2ccc(OC(F)(F)F)cc2)c1O	none
CCN(CC)/N=N/c1[nH]nc2nc(C)cc(C)c12	AID504770 -7.5 (no result: MbtI inh)
CC(C)N(C(=O)CSc1n[nH]c(-c2cccs2)n1)C(C)C	AID504770 -4
CCOC(=O)C1CCCN(c2nc3ccccc3nc2C(C#N)C(=O)OC)C1 (centres undefined)	none
CNc1nc(-c2ccc3c(c2)CCN3C(=O)C(C)C)cs1	MenB inh 35
N/C(=N\c1nc2ccccc2o1)NC(=O)c1ccccc1NC(=O)c1ccccc1	none
O=C(Nc1ccc(Cl)c(-c2nc3cc(Cl)ccc3o2)c1)c1cc2ccccc2o1	none (no result: MenB inh, AID504770, MbtI inh)
CC1=CC(C)(C)N=C(Nc2nc(C)c3cc(C)cc(C)c3n2)N1	PV pol inh 76.0 (no result: MbtI inh)
CC1CN(C(C)(C)C)CCC1(O)c1ccccc1 (centres undefined)	MenB inh 34
COc1ccc(N=C2C(=O)Nc3ccc(Br)cc32)cc1	none
Cc1nn(-c2ccccc2)c(Cl)c1C1N2CCCN1CC2 (centres undefined)	MenB inh 33
O=C(/C=c1\[nH]c(=O)/c(=C\c2ccsc2)s1)c1ccco1	MbtI inh 98
CC(C)(C)C(=O)NC1CCN(S(C)(=O)=O)CC1	MenB inh 31
CCNC(=S)Nc1ccccc1	none
Cc1ccc2c(=O)c(C(=O)c3ccccc3)cn(CC(=O)Nc3ccccc3)c2n1	none (no result: MenB inh, AID504770, MbtI inh)
COC(=O)Cn1cnc2c(cnn2-c2ccccc2)c1=O	none (no result: MenB inh, MbtI inh, PV pol inh)
CCCc1cc(=O)c2c(O)cccc2o1	none (no result: MenB inh, MbtI inh, PV pol inh)
CCOC(=O)c1sc(Br)nc1C	none (no result: MenB inh, MbtI inh, PV pol inh)
CSC(=S)N(C)/N=C/c1cc(Cl)cc(Cl)c1O	none
CCOC(=O)C1=CC(=C2C(=O)NC(=O)NC2=O)c2ccccc2O1	none
COC(=O)C1=NC=CN2CCS(=O)(=O)N=C12	none (no result: PV pol inh)
Cc1ccc(Cn2c(=O)n(CCC(=O)N3CCc4ccccc4C3)c(=O)c3ccccc32)cc1	none
CC(c1nc2ccccc2c(=O)[nH]1)N1CCN(Cc2ccc(Cl)s2)CC1 (centres undefined)	PV pol inh -3.0
COCCCNC(=O)c1cc(-c2cccnc2)nc2ccc(S(=O)(=O)N3CCC(C)CC3)cc12	PV pol inh 47 (no result: MenB inh, AID504770, MbtI inh)
COc1ccc(-c2csc(=Nc3cc(C(=O)O)ccc3C)o2)cc1	PV pol inh 86 (no result: MbtI inh)
CN(C)c1nc(-c2ccccc2)c(CC(=O)O)s1	none
CCOC(=O)c1c(NC(=S)Nn2cnnc2)sc2c1CCCCCC2	MbtI inh 89.2
CCOc1ccccc1NC(=O)c1ccc(C(=O)Nc2ccccc2OCC)cc1	none (no result: MenB inh, AID504770, MbtI inh)
C/C(N)=C(/C#N)C(=O)CSc1n[nH]c(-c2cccs2)n1	none
CCc1ccc(NC(=O)c2ccc3c(=O)n4nc(Nc5ccccc5C)sc4nc3c2)cc1	none (no result: MenB inh, AID504770, MbtI inh)
O=C1C=CC(=O)N1Cc1cccs1	AID504770 -4.15 (no result: MenB inh, MbtI inh, PV pol inh)
O=C1C=CC(=O)c2c(Cl)ccc(Cl)c21	AID504770 -2.05
Cc1csc2ncnc(N3CCN(C(=S)NCC4CC4)CC3)c12	PV pol inh 88.0
O=C(O)CSCC(=O)Nc1ccc2c(c1)OCO2	none (no result: MenB inh, MbtI inh, PV pol inh)
Cn1c(CNC2CCCCC2)nc2ccccc21	none (no result: MenB inh, MbtI inh, PV pol inh)
CC(C)(C)c1cs/c(=N/c2ccccn2)n1-c1ccc(Cl)cc1	none
CCCn1cnc2c1c(=O)[nH]c(=O)n2C	AID504770 -3.7 (no result: MenB inh, MbtI inh, PV pol inh)
O=C(CSc1nc2ccccc2c(=O)[nH]1)c1ccc(-c2ccccc2)cc1	none

Assay outcomes from PubChem BioAssay.
